This passage reports residual activity results from ChEMBL document CHEMBL2218924, “A broad activity screen in support of a chemogenomic map for kinase signalling research and drug discovery” (Biochem J, 2013).

Test [1] addresses T1, Rhodopsin kinase GRK7 (Homo sapiens) (UniProt Q8WTQ7).
T1 sequence (whole entry): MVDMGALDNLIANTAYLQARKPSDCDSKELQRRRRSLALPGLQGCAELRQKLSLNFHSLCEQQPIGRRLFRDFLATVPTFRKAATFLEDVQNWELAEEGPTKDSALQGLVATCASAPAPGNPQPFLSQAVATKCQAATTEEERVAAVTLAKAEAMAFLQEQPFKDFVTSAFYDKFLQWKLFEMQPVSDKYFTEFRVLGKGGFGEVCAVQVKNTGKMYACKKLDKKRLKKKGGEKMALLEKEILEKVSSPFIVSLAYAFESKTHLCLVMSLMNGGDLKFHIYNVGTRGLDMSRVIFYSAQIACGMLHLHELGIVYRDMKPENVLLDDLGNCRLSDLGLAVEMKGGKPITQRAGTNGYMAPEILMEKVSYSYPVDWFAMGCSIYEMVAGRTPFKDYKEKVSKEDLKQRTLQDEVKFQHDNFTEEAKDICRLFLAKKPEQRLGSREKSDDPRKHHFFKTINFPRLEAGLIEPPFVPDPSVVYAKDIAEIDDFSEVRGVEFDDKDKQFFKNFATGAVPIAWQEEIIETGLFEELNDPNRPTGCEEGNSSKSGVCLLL
The following applies: at 10 µM.

The target in test [2] is Glycogen synthase kinase-3 alpha (Homo sapiens) (UniProt P49840). The settings on record: at 1 µM.
For test [3] the target is unchanged. The settings on record: at 10 µM.
Test [4] addresses Glycogen synthase kinase-3 beta (Homo sapiens) (UniProt P49841). The following applies: at 1 µM.
Test [5] shares this target. The following applies: at 10 µM.
Test [6] concerns the target Homeodomain-interacting protein kinase 2 (Homo sapiens) (UniProt Q9H2X6). The settings on record: at 1 µM.
Test [7] shares this target. The following applies: at 10 µM.
In test [8] the target is T2, Serine/threonine-protein kinase haspin (Homo sapiens) (UniProt Q8TF76).
T2 sequence (whole entry): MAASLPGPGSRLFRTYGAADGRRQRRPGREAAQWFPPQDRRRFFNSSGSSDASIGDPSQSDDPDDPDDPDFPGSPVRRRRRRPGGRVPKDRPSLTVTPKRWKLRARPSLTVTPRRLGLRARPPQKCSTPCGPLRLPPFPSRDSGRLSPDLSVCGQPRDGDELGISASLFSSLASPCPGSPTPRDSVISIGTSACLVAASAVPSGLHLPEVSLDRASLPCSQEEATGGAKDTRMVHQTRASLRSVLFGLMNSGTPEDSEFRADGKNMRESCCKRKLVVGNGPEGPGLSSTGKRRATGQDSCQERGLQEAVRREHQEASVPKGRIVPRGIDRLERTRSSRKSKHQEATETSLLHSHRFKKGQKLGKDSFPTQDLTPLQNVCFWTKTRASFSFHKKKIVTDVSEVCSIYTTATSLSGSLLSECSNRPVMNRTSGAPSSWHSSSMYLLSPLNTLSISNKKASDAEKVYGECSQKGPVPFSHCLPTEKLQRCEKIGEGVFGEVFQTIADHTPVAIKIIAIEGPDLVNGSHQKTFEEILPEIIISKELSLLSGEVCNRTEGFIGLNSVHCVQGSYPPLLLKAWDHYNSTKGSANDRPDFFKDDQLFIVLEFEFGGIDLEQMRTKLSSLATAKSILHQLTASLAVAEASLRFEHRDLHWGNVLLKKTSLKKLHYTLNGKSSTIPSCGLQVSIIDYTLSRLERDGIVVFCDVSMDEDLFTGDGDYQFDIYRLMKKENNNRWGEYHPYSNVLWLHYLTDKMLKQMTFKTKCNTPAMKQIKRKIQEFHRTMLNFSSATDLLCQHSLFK
The settings on record: at 1 µM.

In test [9] the target is T2, Serine/threonine-protein kinase haspin (Homo sapiens). The following applies: at 10 µM.
Test [10] has as its target Tyrosine-protein kinase HCK (Homo sapiens) (UniProt P08631). The settings on record: at 1 µM.
Test [11] shares this target. The settings on record: at 10 µM.
Test [12] has the same target. The following applies: at 1 µM. The source holds these as a separate data set.
Test [13] shares this target. The following applies: at 10 µM. This is another data set of the same source.
Test [14] has as its target Insulin-like growth factor 1 receptor (Homo sapiens) (UniProt P08069). The following applies: at 1 µM.
For test [15] the target is unchanged. The following applies: at 10 µM.
In test [16] the target is Homeodomain-interacting protein kinase 1 (Homo sapiens) (UniProt Q86Z02). The settings on record: at 1 µM.
Test [17] shares this target. The following applies: at 10 µM.
In test [18] the target is Homeodomain-interacting protein kinase 3 (Homo sapiens) (UniProt Q9H422). The settings on record: at 1 µM.
Test [19] shares this target. The settings on record: at 10 µM.
For test [20], the target named is T3, Protein kinase C zeta type (Homo sapiens) (UniProt Q05513).
T3 sequence (whole entry): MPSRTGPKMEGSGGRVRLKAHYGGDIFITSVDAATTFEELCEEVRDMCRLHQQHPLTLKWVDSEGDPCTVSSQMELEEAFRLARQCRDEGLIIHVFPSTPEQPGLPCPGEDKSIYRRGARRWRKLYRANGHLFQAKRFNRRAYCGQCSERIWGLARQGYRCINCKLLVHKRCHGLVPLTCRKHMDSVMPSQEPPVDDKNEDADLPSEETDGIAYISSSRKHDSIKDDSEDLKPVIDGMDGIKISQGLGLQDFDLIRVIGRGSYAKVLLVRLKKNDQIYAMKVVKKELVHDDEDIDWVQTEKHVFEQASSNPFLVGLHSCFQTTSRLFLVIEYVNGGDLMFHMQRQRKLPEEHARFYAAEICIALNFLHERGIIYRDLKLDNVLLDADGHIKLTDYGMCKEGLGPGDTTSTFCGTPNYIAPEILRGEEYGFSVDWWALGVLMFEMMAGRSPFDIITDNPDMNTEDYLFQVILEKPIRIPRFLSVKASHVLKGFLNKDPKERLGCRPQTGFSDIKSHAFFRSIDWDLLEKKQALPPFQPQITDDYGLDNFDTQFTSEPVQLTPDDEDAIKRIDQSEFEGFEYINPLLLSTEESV
The following applies: at 10 µM.

Chain of Insulin-like growth factor 1 receptor (Homo sapiens) (P08069 31-736 limits assumed): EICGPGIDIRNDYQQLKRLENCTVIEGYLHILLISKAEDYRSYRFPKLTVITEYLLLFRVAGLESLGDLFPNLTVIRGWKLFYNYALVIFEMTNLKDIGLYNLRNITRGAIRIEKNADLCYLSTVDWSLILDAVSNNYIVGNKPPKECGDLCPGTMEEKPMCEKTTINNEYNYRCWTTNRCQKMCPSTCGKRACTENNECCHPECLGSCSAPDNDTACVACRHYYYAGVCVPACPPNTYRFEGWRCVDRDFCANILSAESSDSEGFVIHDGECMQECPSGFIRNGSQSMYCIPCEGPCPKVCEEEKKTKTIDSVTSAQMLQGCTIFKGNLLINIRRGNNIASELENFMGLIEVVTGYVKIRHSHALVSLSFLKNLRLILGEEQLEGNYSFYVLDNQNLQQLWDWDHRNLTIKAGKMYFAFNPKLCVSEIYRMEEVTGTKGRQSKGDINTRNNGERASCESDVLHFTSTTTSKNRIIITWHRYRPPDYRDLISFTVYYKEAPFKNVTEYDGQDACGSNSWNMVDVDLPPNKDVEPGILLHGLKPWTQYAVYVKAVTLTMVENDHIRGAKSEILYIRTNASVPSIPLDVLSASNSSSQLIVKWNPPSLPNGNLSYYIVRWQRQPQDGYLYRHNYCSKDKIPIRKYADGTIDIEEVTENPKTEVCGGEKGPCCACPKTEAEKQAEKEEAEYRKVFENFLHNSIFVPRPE
Chain of Insulin-like growth factor 1 receptor (Homo sapiens) (P08069 741-1367 limits assumed): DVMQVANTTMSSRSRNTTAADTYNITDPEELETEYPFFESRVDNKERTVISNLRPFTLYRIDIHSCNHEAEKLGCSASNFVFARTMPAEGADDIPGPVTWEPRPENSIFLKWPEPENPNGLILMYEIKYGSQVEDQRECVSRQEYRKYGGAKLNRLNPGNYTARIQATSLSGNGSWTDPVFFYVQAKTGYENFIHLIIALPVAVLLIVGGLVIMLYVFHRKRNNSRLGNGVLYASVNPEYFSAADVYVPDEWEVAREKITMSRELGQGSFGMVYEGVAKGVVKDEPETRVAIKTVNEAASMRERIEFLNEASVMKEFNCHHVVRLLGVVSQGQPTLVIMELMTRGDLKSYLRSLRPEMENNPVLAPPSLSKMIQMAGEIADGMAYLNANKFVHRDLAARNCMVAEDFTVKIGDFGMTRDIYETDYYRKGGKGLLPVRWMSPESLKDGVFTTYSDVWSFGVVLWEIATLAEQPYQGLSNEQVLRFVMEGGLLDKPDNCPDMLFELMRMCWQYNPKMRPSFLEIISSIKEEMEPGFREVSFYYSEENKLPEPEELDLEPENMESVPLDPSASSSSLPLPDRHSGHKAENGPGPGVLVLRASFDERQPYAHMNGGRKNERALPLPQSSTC
Chain of Glycogen synthase kinase-3 beta (Homo sapiens) (P49841 whole entry, looked up): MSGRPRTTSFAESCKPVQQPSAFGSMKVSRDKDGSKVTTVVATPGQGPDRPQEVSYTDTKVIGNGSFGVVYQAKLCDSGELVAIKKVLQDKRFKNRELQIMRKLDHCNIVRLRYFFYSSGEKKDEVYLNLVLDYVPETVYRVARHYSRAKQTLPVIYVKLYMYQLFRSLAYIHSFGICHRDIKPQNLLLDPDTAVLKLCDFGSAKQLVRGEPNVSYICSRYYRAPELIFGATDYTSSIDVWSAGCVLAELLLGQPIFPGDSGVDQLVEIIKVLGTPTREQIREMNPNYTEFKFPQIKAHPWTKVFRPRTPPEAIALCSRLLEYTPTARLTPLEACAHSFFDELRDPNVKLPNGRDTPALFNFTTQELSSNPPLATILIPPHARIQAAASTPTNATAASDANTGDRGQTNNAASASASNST
Chain of Homeodomain-interacting protein kinase 3 (Homo sapiens) (Q9H422 whole entry, looked up): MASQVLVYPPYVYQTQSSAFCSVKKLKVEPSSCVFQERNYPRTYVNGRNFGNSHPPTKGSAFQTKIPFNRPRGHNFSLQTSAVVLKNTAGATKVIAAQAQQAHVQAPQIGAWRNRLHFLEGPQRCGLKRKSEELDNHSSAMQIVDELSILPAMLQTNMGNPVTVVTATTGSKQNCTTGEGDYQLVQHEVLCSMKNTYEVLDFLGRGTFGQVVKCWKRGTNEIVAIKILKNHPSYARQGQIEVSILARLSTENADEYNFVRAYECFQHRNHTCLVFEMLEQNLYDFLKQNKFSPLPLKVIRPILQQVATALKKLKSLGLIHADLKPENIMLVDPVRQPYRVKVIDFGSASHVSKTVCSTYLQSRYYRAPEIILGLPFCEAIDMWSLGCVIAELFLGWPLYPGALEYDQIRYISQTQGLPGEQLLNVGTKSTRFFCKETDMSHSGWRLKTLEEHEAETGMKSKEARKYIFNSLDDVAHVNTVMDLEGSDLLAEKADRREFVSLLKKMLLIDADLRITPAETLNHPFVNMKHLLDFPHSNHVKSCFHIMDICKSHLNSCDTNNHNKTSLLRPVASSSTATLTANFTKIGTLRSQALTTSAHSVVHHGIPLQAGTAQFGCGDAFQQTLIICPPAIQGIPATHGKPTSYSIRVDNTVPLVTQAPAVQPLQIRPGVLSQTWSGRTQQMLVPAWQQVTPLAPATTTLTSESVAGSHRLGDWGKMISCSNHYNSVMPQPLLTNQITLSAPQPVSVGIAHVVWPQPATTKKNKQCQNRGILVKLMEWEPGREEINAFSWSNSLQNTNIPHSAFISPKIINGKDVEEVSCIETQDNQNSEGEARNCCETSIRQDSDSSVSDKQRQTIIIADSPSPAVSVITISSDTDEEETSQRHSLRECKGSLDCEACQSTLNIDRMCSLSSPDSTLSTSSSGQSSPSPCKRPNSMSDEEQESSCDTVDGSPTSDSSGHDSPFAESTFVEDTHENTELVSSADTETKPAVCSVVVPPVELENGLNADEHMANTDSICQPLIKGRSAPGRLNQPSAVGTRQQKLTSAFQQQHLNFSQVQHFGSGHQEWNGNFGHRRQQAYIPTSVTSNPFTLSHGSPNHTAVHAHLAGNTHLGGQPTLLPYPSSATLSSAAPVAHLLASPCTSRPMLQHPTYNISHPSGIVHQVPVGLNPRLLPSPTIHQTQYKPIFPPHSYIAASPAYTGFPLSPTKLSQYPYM
Chain of Tyrosine-protein kinase HCK (Homo sapiens) (P08631 2-526 limits assumed): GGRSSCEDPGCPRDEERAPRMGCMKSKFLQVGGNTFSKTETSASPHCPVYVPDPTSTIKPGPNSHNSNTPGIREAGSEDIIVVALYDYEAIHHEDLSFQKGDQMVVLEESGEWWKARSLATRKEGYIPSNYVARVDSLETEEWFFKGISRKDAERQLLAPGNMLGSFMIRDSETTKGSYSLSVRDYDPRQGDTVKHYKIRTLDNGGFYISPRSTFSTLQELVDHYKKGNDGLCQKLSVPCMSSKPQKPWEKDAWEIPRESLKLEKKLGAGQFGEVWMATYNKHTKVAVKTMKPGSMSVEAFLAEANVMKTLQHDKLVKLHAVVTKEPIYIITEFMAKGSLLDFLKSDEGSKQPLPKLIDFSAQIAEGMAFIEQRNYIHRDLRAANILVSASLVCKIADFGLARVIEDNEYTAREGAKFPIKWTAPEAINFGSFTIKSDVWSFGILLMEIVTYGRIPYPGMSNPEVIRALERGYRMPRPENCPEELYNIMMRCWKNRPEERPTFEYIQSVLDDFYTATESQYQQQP
Chain of Homeodomain-interacting protein kinase 1 (Homo sapiens) (Q86Z02 whole entry, looked up): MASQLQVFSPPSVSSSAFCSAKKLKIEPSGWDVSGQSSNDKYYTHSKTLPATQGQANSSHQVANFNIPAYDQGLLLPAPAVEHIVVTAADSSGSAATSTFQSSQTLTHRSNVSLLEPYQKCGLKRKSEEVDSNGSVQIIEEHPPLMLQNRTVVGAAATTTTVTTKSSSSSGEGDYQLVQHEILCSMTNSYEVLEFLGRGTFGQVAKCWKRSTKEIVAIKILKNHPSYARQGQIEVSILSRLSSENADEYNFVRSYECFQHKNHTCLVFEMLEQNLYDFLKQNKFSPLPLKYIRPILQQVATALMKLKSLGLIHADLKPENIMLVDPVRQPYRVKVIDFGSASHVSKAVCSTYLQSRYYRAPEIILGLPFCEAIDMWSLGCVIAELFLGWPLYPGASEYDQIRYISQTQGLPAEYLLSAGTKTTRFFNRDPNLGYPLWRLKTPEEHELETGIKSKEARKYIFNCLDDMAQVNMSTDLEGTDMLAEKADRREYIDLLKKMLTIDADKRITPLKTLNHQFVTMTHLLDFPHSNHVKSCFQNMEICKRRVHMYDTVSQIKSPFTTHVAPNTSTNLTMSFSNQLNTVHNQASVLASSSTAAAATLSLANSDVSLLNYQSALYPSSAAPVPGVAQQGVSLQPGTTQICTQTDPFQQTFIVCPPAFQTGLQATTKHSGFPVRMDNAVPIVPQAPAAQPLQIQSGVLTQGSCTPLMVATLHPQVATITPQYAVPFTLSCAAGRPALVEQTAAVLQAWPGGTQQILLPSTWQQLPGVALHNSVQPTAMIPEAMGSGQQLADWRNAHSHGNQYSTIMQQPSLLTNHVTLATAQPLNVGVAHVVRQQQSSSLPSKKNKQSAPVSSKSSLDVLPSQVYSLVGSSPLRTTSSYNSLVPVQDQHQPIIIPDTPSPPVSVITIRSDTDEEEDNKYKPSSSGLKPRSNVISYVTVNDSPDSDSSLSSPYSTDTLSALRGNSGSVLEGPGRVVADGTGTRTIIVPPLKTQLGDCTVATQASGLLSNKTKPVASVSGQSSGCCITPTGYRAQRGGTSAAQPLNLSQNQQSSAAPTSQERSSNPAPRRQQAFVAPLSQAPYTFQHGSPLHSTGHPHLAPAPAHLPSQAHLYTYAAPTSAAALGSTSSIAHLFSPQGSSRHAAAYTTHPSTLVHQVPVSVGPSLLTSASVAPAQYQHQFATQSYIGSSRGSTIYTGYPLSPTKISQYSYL

As to `Nc1cccc(-c2cc3c(Oc4cccc(O)c4)ncnc3[nH]2)c1`, the residual activity was 91% in test [1]; 27% in test [2]; 3% in [3]; 22% in test [4]; 6% in test [5]; 95% in [6]. The residual activity in test [7] is 54%; in test [8] it was 86%; in test [9] it was 45%; in test [10], 4%; in test [11] it was 1%; in test [12], -3%. Moreover, the figures for the residual activity in test [13], in [14] and in [15] were -1%, 99% and 124%, respectively.

`Oc1c2ccccc2c2c3c(cccc13)N=N2`: the residual activity stood at 27% in test [1]; 54% in [2]; 40% in test [3]; 74% in test [4]; 58% in [5]; 93% in test [16]. In addition, the residual activity in test [17] turned out to be 62%; in test [6], 55%; in test [7], 15%; in test [18], 73%; in [19], 19%; in test [8], 10%. Besides, the residual activity was -1% in [9]; 57% in test [10]; 27% in test [11]; 80% in test [12]; 83% in [13]; 91% in test [14]. Also, the residual activity in [15] was 105%; in [20], 106%.

As for `CC(=O)c1ccc(N2CCOCC2)cc1O`, the residual activity in test [1] is 90%; in test [4], 101%; in [5], 109%; in [16] it was 97%; in test [17] it was 104%; in test [6], 100%. Also, the residual activity was 94% in [7]; 95% in [18]; 98% in test [19]; 78% in test [8]; 39% in test [9]; 84% in test [10]. The residual activity worked out at 74% in [11]; 97% in [12]; 107% in [13]; 148% in test [14]; 106% in [20].

Take `N#Cc1cnc2cnc(NCc3cccnc3)cc2c1Nc1ccc(F)c(Cl)c1`: the residual activity in test [1] is 94%; in test [2], 46%; in test [3], 39%; in test [4] it was 62%; in [5] it was 42%; in test [6], 94%. The residual activity in [7] stood at 84%; in test [8] it was 102%; in test [9], 67%; in test [10], 17%; in test [11], 12%; in test [13] it was 91%. In addition, the figures for the residual activity in [14] and in [20] were 97% and 94%, respectively.

As to `CC(C)n1cnc2/c(=N/c3cccc(Cl)c3)nc(NCCO)[nH]c21`, the residual activity in [1] stood at 20%; in test [2], 98%; in [3], 69%; in test [4], 122%; in [5] it was 88%; in test [16], 98%. For the same compound, the residual activity in test [17] was found to be 73%; in test [6] it was 89%; in test [7], 56%; in test [19] it was 83%; in test [8], 80%; in test [9] it was 58%. The residual activity in test [10] amounted to 41%; in [11], 13%; in [12], 57%; in [13], 13%; in test [14], 103%; in test [15], 105%. Also, the residual activity in test [20] was 102%.

`CO[C@H]1[C@@H](OC)C[C@H](C)[C@@H](OC)C2=CC(=O)C=C(NC(=O)/C(C)=C/C=C/[C@H](OC)[C@@H](OC(N)=O)/C(C)=C/[C@@H]1C)C2=O`: the residual activity in test [1] came to 92%; in test [2] it was 100%; in test [3], 109%; in [4], 92%; in test [5] it was 104%; in test [16] it was 102%. Also, the residual activity in test [17] worked out at 104%; in test [6], 108%; in [7], 92%; in [18], 100%; in [19] it was 105%; in test [8] it was 88%. The residual activity in test [9] is 78%; in test [10], 78%; in test [11], 76%; in test [13] it was 103%; in test [14], 137%; in [15], 113%. Further, in test [20], the residual activity amounted to 106%.

In general, residual activity refers to the signal under treatment as a percentage of the control signal.
